This is one part of a sample in which hits are shown more often than they occur.
nsP2pro primary – Primary qHTS for inhibitors of NSP2Pro chikungunya virus (CHIKV) | FRET peptide cleavage, nsP2pro, fluorescence 1 h | Potency, µM (doses to about 24.9 µM), hits mostly inhibitors | actives 1.1% (n = 31,000); note: nearly all actives have a fitted effect of over 60% in size
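Purified recombinant nsP2pro (150 nM final) in 10 mM Tris-HCl pH 8.0 with 0.01% Tween 20 was preincubated 15 min at room temperature with compound (7 concentrations, up to 25 uM). FRET peptide 2 substrate (2.5 uM final) was then added; fluorescence was read after 1 h.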
nsP2 cell sec – Secondary cell base assay for inhibitors of NSP2Pro Chikungunya virus (CHIKV); shares compounds with nsP2pro primary; cell-based CHIKV nsP2 protease reporter assay; Potency, µM (series often up to 51.1 µM), usual class: inhibitors; actives 10% (n = 450); note: nearly all actives have a fitted effect of over 70% in size
NSP2 full ctr – Selectivity profile for inhibitors of NSP2Pro chikungunya virus (CHIKV): Full length NSP2 enzyme counterscreen (CHIKV-NSP2). AID 1964101, 2024. shares compounds with nsP2pro primary. Potency, µM (series often up to 50.7 µM), actives largely listed as inhibitors. Full-length CHIKV NSP2 protease enzymatic counterscreen. actives 39% (n = 410); note: nearly all actives have a fitted effect of over 65% in size
Furin counterscr – Selectivity profile for inhibitors of NSP2Pro chikungunya virus (CHIKV): Human furin counterscreen | AID 1964102, 2024 | actives 6% (n = 410) | Recombinant human furin enzymatic counterscreen, fluorogenic substrate | shares compounds with nsP2pro primary | Potency, µM (highest dose often 50.6 µM), actives largely listed as inhibitors
nsP2 NS23 pep – Selectivity profile for inhibitors of NSP2Pro chikungunya virus (CHIKV): Endogenous NS2/3 peptide Counterscreen. shares compounds with nsP2pro primary. Purified CHIKV nsP2 protease, endogenous NS2/3 peptide cleavage. Potency, µM (highest dose often 51 µM), hits mostly inhibitors. actives 34% (n = 410). AID 1964103, 2024; note: nearly all actives have a fitted effect of over 55% in size
Papain cs – Selectivity profile for inhibitors of NSP2Pro chikungunya virus (CHIKV): Papain Counterscreen; shares compounds with nsP2pro primary; purified papain protease activity, enzymatic inhibition; Potency, µM (titrated, usually from 51 µM), hits mostly inhibitors; actives 5% (n = 410)
nsP2pro conf qHTS – Confirmatory qHTS for inhibitors of NSP2Pro chikungunya virus (CHIKV); actives 43% (n = 410); AID 1964105, 2024; CHIKV nsP2 protease enzymatic activity, qHTS; Potency, µM (titrated, usually from 25.5 µM), hits mostly inhibitors; shares compounds with nsP2pro primary; note: nearly all actives have a fitted effect of over 75% in size
HCV NS3 4A cs – Selectivity profile for inhibitors of NSP2Pro chikungunya virus (CHIKV): NS34A-HCV Counterscreen; Potency, µM (titrated, usually from 50.9 µM), usual class: inhibitors; HCV NS3/4A protease biochemical counterscreen; actives 20% (n = 410); shares compounds with nsP2pro primary; note: nearly all actives have a fitted effect of over 55% in size
Of the large screens only hits and unclear results are named; the others gave an inactive call (follow-up assays come after a bar, where shown). Calls come from the whole dose curve.

O=C(NC1CCN(c2cc(-c3cccs3)[nH]n2)C1)c1cccnc1 (stereo unspecified)	none
CCCCc1cc(C[C@H]2CNCC[C@H]2CC(=O)N2CCC(Cc3ccccc3)CC2)no1	none
O=C(CCc1conc1-c1ccc(F)cc1)NCC1CCCO1 (stereo unspecified)	none
Cc1cnc(-c2ccccc2C(C)C)nc1NCC1CCN(c2cccnc2)C1 (stereo unspecified)	none
OCC1(Cc2ccccc2)CCCN(Cc2cn[nH]c2-c2ccc(F)cc2)C1 (stereo unspecified)	none
COc1coc(C(=O)NCCC2CN(c3cnn(C)c(=O)c3)CCO2)cc1=O (stereo unspecified)	none
O=C(NC[C@H]1OC[C@@H](NC2CCOCC2)[C@@H]1O)N1CCOCC1	none
CS(=O)(=O)N(C1CCOCC1)C1CN(C(=O)c2ccccn2)C1	none
CCCCNC(=O)CN1CCN(c2ncc(NC(=O)c3ccc(Cl)cc3)cc2C(=O)O)CC1	nsP2pro primary inconclusive | nsP2 cell sec inactive | NSP2 full ctr 15µM | Furin counterscr inactive | nsP2 NS23 pep inactive | Papain cs inactive | nsP2pro conf qHTS inactive | HCV NS3 4A cs inactive
NCC(=O)N1CCC2(CC1)CN(C(=O)Cc1cccc(Cl)c1)CCO2	none
C1=C(c2cnc[nH]2)c2ccsc2CC1	nsP2pro primary inconclusive | nsP2 cell sec inactive | NSP2 full ctr inactive | Furin counterscr inconclusive | nsP2 NS23 pep inactive | Papain cs inactive | nsP2pro conf qHTS inactive | HCV NS3 4A cs inactive
O=C(CSc1oc(-c2ccccc2)nc1S(=O)(=O)c1ccccc1)c1ccccc1	none
C=C1C(=O)OC2C1C(O)CC1(C)C(O)CCC(C=O)C21 (stereo unspecified)	nsP2pro primary inconclusive | nsP2 cell sec inactive | NSP2 full ctr inactive | Furin counterscr inactive | nsP2 NS23 pep inactive | Papain cs inactive | nsP2pro conf qHTS inactive | HCV NS3 4A cs inactive
CC1=CC2(O)/C=C/C(C)(O)CC(O)/C=C/C(=O)OC23C(=O)NC(CC(C)C)C3C1C (stereo unspecified)	none
O=[N+]([O-])c1ccc(CNc2nc(NCc3cccc(C(F)(F)F)c3)nc3nc[nH]c23)cc1	none
CCN1Cc2ccccc2NC(=O)C12CCNC2 (stereo unspecified)	nsP2pro primary 8.9µM | nsP2 cell sec inconclusive | NSP2 full ctr 6.4µM | Furin counterscr inactive | nsP2 NS23 pep 14µM | Papain cs inactive | nsP2pro conf qHTS 8.9µM | HCV NS3 4A cs 3.6µM
COCCNC(=O)C1CCC(=O)N1C1CCNCC1 (stereo unspecified)	none
COC(=O)/C=C/C12COC(C)(C)C1C(O)C(OC(C)=O)C1(C)C2CCC2(C)C(c3ccoc3)OC(=O)C3OC321 (stereo unspecified)	nsP2pro primary inconclusive | nsP2 cell sec inactive | NSP2 full ctr inactive | Furin counterscr inactive | nsP2 NS23 pep inactive | Papain cs inactive | nsP2pro conf qHTS inactive | HCV NS3 4A cs inactive
O=S(=O)(c1ccccc1)N1CC(Oc2ccc(-c3noc(C4CC4)n3)cc2)C1	none
O=C1CCC=CC1(O)C(=O)OCc1ccccc1O[C@@H]1O[C@H](CO)[C@@H](O)[C@H](O)[C@H]1O (stereo partly specified)	none
O=S(=O)(Nc1ccccc1)c1ccc(NCc2ccc(Br)cc2O)cc1	none
CC1CC2(O)OC(=O)C3=C2C(CCC3)[C@@]12C[C@@H](c1ccoc1)OC2=O (stereo partly specified)	nsP2pro primary inconclusive | nsP2 cell sec inactive | NSP2 full ctr inconclusive | Furin counterscr inactive | nsP2 NS23 pep inconclusive | Papain cs inactive | nsP2pro conf qHTS inactive | HCV NS3 4A cs 1.8µM
C/C=C/c1ccc(O)c(OC)c1	nsP2pro primary inconclusive | nsP2 cell sec inactive | NSP2 full ctr 18µM | Furin counterscr inactive | nsP2 NS23 pep inconclusive | Papain cs inactive | nsP2pro conf qHTS 5µM | HCV NS3 4A cs inconclusive
C=C(C)[C@@H]1CC=C(COC(=O)NC(=O)c2ncn3c(=O)n(C)nnc23)CC1	none
Oc1ccc(CNc2ccccc2Cl)c2cccnc12	none
O=CN1C(=O)CC/C1=C\c1ccc2c(c1)OCO2	none
COc1ccc(S(=O)(=O)ON=C2C=C(C)C(=O)C(C)=C2)cc1	nsP2pro primary inconclusive | nsP2 cell sec 2.2µM | NSP2 full ctr inconclusive | Furin counterscr inactive | nsP2 NS23 pep 6.5µM | Papain cs 9.2µM | nsP2pro conf qHTS inconclusive | HCV NS3 4A cs inactive
Cc1cccc(-c2noc([C@@H]3Cc4nc[nH]c4CN3C(=O)c3ccc(-c4ccccc4)cc3)n2)c1	none
Cc1c(C(=O)OCC2CCCCC2)[nH]c2c1C(=O)CC(c1ccc(F)cc1)C2 (stereo unspecified)	none
NC(=O)NCCCC(N)C(=O)O (stereo unspecified)	none
O=C1CO[C@H]2CN(c3ncccn3)C[C@H]2N1CC1CCCCC1	nsP2pro primary 2.2µM | nsP2 cell sec inactive | NSP2 full ctr inactive | Furin counterscr inconclusive | nsP2 NS23 pep 24µM | Papain cs inactive | nsP2pro conf qHTS 3.7µM | HCV NS3 4A cs 9.4µM
CCCCNC(=O)c1ccc2c(c1)ncn2-c1cccc(C)c1	none
Cc1ccc(N[S+](=O)([O-])c2cc3c(cc2Cl)CCC(=O)N3)cc1Br	none
CCOCc1cc(OC)c(-c2ccc(C[C@H](NC(=O)c3c(F)cccc3F)C(=O)O)cc2)c(OC)c1	none
COc1nccnc1NC1CCN(C(=O)Cc2c(C)noc2C)CC1	none
COc1ccccc1C(=O)Nc1nc(-c2ccccc2)cs1	none
CC1CCCC(C)N1C(=S)Nc1cccc(C(F)(F)F)c1 (stereo unspecified)	none
Cc1cc(NC(=O)Nc2cccc(-c3ccncc3)n2)ccc1Br	none
OCCN1C[C@H](O)[C@@H](O)[C@H](O)[C@H]1CO	none
